Laboratory results: PubChem BioAssay (NCATS)
Results filed as inconclusive are left out. Calls of active or inactive are those of the source. Calls come from the whole dose curve; as a rule, active = well fitted curve in the direction sought with a large enough effect; inconclusive = small, poorly fitted or top-dose-only effect, or another doubt; inactive = no such curve, though single readings can be large; an effect the other way counts as inactive or inconclusive.

Assays:
[1] = OV-KATE Cancer Cell Toxicity qHTS against the NCATS CANVASS Library (AID 1347345); note: % is set by controls: 0 for no effect and ±100 for the full control effect
Procedure, shortened: (§1)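 Cells were seeded at 1000 per well, allowed 4 h at 37 degrees C/5% CO2, then pin-treated with an 11-point compound series. After 72 h, viability was read as CellTiter-Glo luminescence following 15min at room temperature.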

[2] = SW1088 Cancer Cell Toxicity qHTS against the NCATS CANVASS Library (AID 1347350); note: nearly all actives have a fitted effect of over 75% in size; note: potency is the fitted concentration of half-maximal effect
Procedure, shortened: as §1

[3] = U-118MG Cancer Cell Toxicity qHTS against the NCATS CANVASS Library (AID 1347351); note: potency is the fitted concentration of half-maximal effect
Procedure, shortened: as §1

[4] = COV-362 Cancer Cell Toxicity qHTS against the NCATS CANVASS Library (AID 1347352); note: potency is the fitted concentration of half-maximal effect
Procedure, shortened: (§2)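 Toxicity was measured as CellTiter-Glo luminescence after 72 h exposure to an 11-point compound series. Compound was added to 1000 cells/well 4 h after seeding.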

[5] = UWB1.289-WTBRCA1 Cancer Cell Toxicity qHTS against the NCATS CANVASS Library (AID 1347354)
Procedure, shortened: as §2

[6] = HEK-293 Cancer Cell Toxicity qHTS against the NCATS CANVASS Library (AID 1347355); note: nearly all actives have a fitted effect of over 65% in size; note: potency is the fitted concentration of half-maximal effect
Procedure, shortened: as §2

[7] = qHTS for ATAD5 Agonist screened against the NCATS CANVASS Library (AID 1347367);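 note: luciferase reporter driven by ATAD5 which rises upon DNA damage; 0% is about no effect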
Procedure, shortened: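 Luciferase reporter under ATAD5 control, stably integrated in HEK293T cells (2000/well). Compounds (11 points) incubated 16 h at 37C; viability read first by CellTiter-Fluor, then luminescence reporting ATAD5 activation. MMS positive control.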

[8] = target: Nuclear receptor subfamily 1 group I member 3 (Homo sapiens) (UniProt Q14994); assay: qHTS for Constitutive Androstane Receptor (CAR) Agonist screened against the NCATS CANVASS Library (AID 1347373);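 note: every well also contained 1.5 µM PK11195 alongside the test compound; 0% is about no effect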
Sequence of Nuclear receptor subfamily 1 group I member 3 (Homo sapiens) (Q14994 whole entry, looked up): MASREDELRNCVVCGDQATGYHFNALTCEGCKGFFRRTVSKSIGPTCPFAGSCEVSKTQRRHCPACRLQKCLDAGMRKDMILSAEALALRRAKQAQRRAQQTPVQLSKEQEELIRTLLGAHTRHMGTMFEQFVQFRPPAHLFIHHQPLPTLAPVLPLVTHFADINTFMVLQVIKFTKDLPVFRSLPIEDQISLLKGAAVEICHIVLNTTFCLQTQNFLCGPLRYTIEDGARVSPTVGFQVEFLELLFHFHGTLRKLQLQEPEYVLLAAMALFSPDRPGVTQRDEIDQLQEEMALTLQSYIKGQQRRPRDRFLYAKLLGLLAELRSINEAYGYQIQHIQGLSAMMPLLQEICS
Procedure, shortened: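 Agonist mode with 1.5uM PK11195 present: compounds for 24hr on HepG2-hCAR-CYP2B6 cells. CellTiter-Fluor fluorescence (ex 405, em 540 nm) gives viability; ONE-Glo luminescence reports CAR activation.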

[9] = qHTS for Hypoxia signaling pathway (HIF-1) agonists against the NCATS CANVASS Library (AID 1347375); note: 0% is about no effect
Procedure, shortened: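 Beta-lactamase reporter under HRE control in ME-180 cells; compounds (11-point qHTS series) added after 5 hrs plating, then 17 hrs at 37C. FRET substrate read after 2 hr; same-well CellTiter-Glo luminescence gave viability and normalization.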

[10] = qHTS for inhibitors of ER calcium dysfunction: SERCaMP assay screened against the NCATS CANVASS Library (AID 1347393); note: nearly all actives have a fitted effect of over 40% in size; note: potency is the fitted concentration of half-maximal effect;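 for activity change, negative = inhibition: series mostly up to about 77 µM; % is set by controls: 0 for no effect and ±100 for the full control effect; lower secreted reporter signal means inhibitor of ER calcium depletion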
Procedure, shortened: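 Thapsigargin-induced ER calcium depletion drives GLuc-SERCaMP secretion from SH-SY5Y cells; compounds given 16 h beforehand were scored by lowered coelenterazine luminescence after 4 h challenge.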

[11] = HPAF-II Cancer Cell Toxicity qHTS against the NCATS CANVASS Library (AID 1347346); note: nearly all actives have a fitted effect of over 55% in size; note: potency is the fitted concentration of half-maximal effect
Procedure, shortened: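 Cytotoxicity read-out was CellTiter-Glo luminescence after 72 h at 37 degrees C exposure of HPAF-II cells (1000/well) to compounds in an 11-point titration.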

[12] = SDT Cancer Cell Toxicity qHTS against the NCATS CANVASS Library (AID 1347365); note: nearly all actives have a fitted effect of over 60% in size; note: potency is the fitted concentration of half-maximal effect
Procedure, shortened: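 Cytotoxicity taken from CellTiterGlo ATP luminescence after 72 hr at 37C, 5% CO2. Canine glioma line SDT, 500 cells/well, treated at 11 concentrations; bortezomib dose series as control.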

[13] = target: Nuclear receptor subfamily 1 group I member 3 (Homo sapiens) (UniProt Q14994); assay: qHTS for Constitutive Androstane Receptor (CAR) Antagonist screened against the NCATS CANVASS Library (AID 1347372);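 note: cells stimulated with 50 nM CITCO agonist so inhibition reflects antagonism; series mostly up to about 46 µM; % is set by controls: 0 for no effect and ±100 for the full control effect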
Procedure, shortened: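 Antagonist mode: compound added alongside 50 nM CITCO to HepG2-hCAR-CYP2B6 reporter cells, 24hr at 37C. Viability by CellTiter-Fluor fluorescence, then CAR-driven luciferase by ONE-Glo luminescence.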

[14] = qHTS for Hypoxia signaling pathway (HIF-1) antagonists against the NCATS CANVASS Library (AID 1347374); note: nearly all actives have a fitted effect of over 60% in size; note: potency is the fitted concentration of half-maximal effect
Procedure, shortened: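 Antagonism scored as loss of CoCl2-driven (60 uM stock added) HRE beta-lactamase signal, read by CCF4 FRET at 460/530 nm. Compounds were tested in an 11-point series on ME-180 reporter cells for 17 hrs at 37C, with parallel CellTiter-Glo cytotoxicity.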

[15] = Secretion counterscreen for inhibitors of the SERCaMP assay screened against the NCATS CANVASS Library (AID 1347390);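 note: light from luciferase secreted into medium read as a measure of general secretion; series mostly up to about 77 µM; % is set by controls: 0 for no effect and ±100 for the full control effect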
Procedure, shortened: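 SH-SY5Y cells with constitutively secreted GLuc reporter, 1000 cells/well, treated 20 h at 37C with compounds at 0.001 - 77 uM final; secreted luciferase read as luminescence after coelenterazine; Brefeldin A as positive control.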

[16] = UWB1.289 Cancer Cell Toxicity qHTS against the NCATS CANVASS Library (AID 1347347); note: nearly all actives have a fitted effect of over 60% in size; note: potency is the fitted concentration of half-maximal effect
Procedure, shortened: as §1

[17] = Panc-1005 Cancer Cell Toxicity qHTS against the NCATS CANVASS Library (AID 1347349); note: nearly all actives have a fitted effect of over 60% in size; note: potency is the fitted concentration of half-maximal effect
Procedure, shortened: as §1

[18] = KB-8-5-11 Cancer Cell Toxicity qHTS against the NCATS CANVASS Library (AID 1347364); note: nearly all actives have a fitted effect of over 75% in size; note: potency is the fitted concentration of half-maximal effect
Procedure, shortened: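 Viability read as CellTiter-Glo luminescence after 72 h at 37 °C, 5% CO2. 11-point compound series on 500 KB-8-5-11 cells/well in DMEM/10% FBS. Follow-up plating included 1 uM tariquidar in the medium.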

[19] = DH5-alpha competent E. coli microbial cell viability qHTS against the NCATS CANVASS Library (AID 1347377); conditions: outcome: dose series up to 46.1 µM unless noted
Procedure, shortened: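 Bacterial viability as ATP-dependent luminescence (BacTiter-Glo), read after overnight 37 °C exposure of DH5-alpha competent E. coli to compounds in 11-point titration.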

[20] = qHTS for inhibitors of Wild type Zika virus screened against the NCATS CANVASS Library (AID 1347396);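 note: ATP luminescence of surviving cells so rescue from viral cell killing; series mostly up to about 46 µM; % is set by controls: 0 for no effect and ±100 for the full control effect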
Procedure, shortened: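 Vero 766 cells, 1000/well, o/n attach; cpds pin-transferred (11-pt qHTS); WT Zika added; 72 h, 37C, 5% CO2; CellTiter Glo lumi. Uninfected + vehicle = 100% inhibition.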

C[C@]12CC[C@]3(C1)[C@H](CC2=O)C[C@@H](OC(=O)c1ccccc1)[C@H]1[C@](C)(C(=O)O)CCC[C@@]13C
inactive: Potency [1] | Potency [3] | Potency [4] | Potency [5] | Potency [7] | Potency [8] | outcome [9] | Potency [10]
active: Potency [2] 1.49 µM | Potency [6] 13.2 µM

C/C=C(/C)c1c(Cl)c(OC)c(C)c2c1Oc1c(Cl)c(O)c(Cl)c(C)c1C(=O)O2
inactive: Potency [1] | Potency [3] | Potency [4] | Potency [6] | Potency [12] | Potency [7] | Potency [13] | Potency [8] | outcome [9] | Potency [15] | Potency [10]
active: Potency [11] 13.3 µM | Potency [2] 13.3 µM | Potency [14] 10.6 µM

COc1cc(C2OCC3C(c4ccc(O)c(OC)c4)OCC23)ccc1O (stereo not drawn)
inactive: activity change, negative = cytotoxicity [1] -0.541% [at 7.64 µM] | activity change, negative = cytotoxicity [16] -13.2% [at 7.64 µM] | activity change, negative = cytotoxicity [17] -5.51% [at 7.64 µM] | outcome [2] inactive [at 7.64 µM] | activity change, negative = cytotoxicity [3] -4.99% [at 7.64 µM] | activity change, negative = cytotoxicity [4] -3.45% [at 7.64 µM] | outcome [5] inactive [at 7.64 µM] | outcome [18] inactive [at 9.19 µM] | activity change, negative = cytotoxicity [12] 2.04% [at 9.19 µM] | activation [7] 3.68% [at 9.19 µM] | activation [8] 1.13% [at 9.19 µM] | activation [9] -1.39% [at 7.64 µM] | outcome [19] inactive [at 9.19 µM] | activity change, negative = inhibition [15] 27.5% [at 15.3 µM] | activity change, negative = inhibition [10] 43.6% [at 15.3 µM] | activity change, negative = antiviral [20] -5.5% [at 9.14 µM]

C[C@H]1C=C[C@H]2CCCC[C@@H]2[C@H]1C(=O)[C@H]1CC2=C(C(=O)O)CCN2C1=O
active: Potency [2] 16.8 µM | Potency [10] 19.3 µM
inactive: Potency [1] | Potency [16] | Potency [17] | Potency [3] | Potency [4] | Potency [5] | Potency [6] | Potency [18] | Potency [12] | Potency [7] | Potency [13] | Potency [8] | Potency [14] | outcome [9] | outcome [19] | Potency [15] | outcome [20]

C=CC(CCCCC)C1C(=O)NC(=O)C1C(=O)C1C2C(C)CC(C(=O)O)CC2CC1(O)C(=O)/C=C/C (stereo not drawn)
active: Potency [14] 8.38 µM
inactive: Potency [1] | Potency [16] | Potency [17] | Potency [3] | Potency [4] | Potency [5] | Potency [6] | Potency [18] | Potency [12] | Potency [7] | Potency [8] | outcome [9] | outcome [19] | Potency [15] | Potency [10] | outcome [20]

CO[C@H]1[C@@H](OC(=O)/C(C)=C\[C@@H]2O[C@@H]2[C@H]2O[C@H]2C)[C@H](O)[C@H](OCC23C[C@@H]4[C@H](C)CC[C@H]4C4(C=O)CC2C=C(C(C)C)C34C(=O)O)O[C@@H]1C (stereo partly drawn)
inactive: Potency [1] | Potency [16] | Potency [17] | Potency [2] | Potency [3] | Potency [4] | Potency [5] | Potency [6] | Potency [18] | Potency [7] | Potency [14] | outcome [9] | outcome [19] | Potency [15] | outcome [20]

CC(C)C[C@@H]1c2c(O)c(C=O)c(O)c(C=O)c2O[C@]2(C)C=C[C@@H](C(C)C)C[C@H]12
inactive: Potency [1] | Potency [11] | Potency [17] | Potency [3] | Potency [4] | Potency [5] | Potency [6] | Potency [18] | Potency [12] | Potency [7] | Potency [8] | outcome [19] | Potency [15] | Potency [10] | outcome [20]

COc1ccc2[nH]c3c(c2c1)CCN1C[C@H]2C[C@@H](OC(=O)c4cc(OC)c(OC)c(OC)c4)[C@H](OC)[C@@H](OC)[C@H]2C[C@H]31
inactive: Potency [1] | Potency [5] | Potency [13] | Potency [14] | outcome [9] | outcome [19] | outcome [20]
active: Potency [11] 13.3 µM | Potency [17] 13.3 µM | Potency [6] 20.9 µM | Potency [12] 0.526 µM | Potency [10] 6.09 µM

C=C(C)CC[C@H](Cc1c(O)cc(O)c2c1O[C@H](c1ccc(O)cc1)CC2=O)C(=C)C
active: Potency [2] 23.7 µM
inactive: Potency [1] | Potency [11] | Potency [17] | Potency [3] | Potency [4] | Potency [5] | Potency [6] | Potency [13] | Potency [15]

C=CC(CCCCC)C1C(=O)NC(=O)C1C(=O)C1C(/C=C/C)C=CC2CC(C(=O)O)CC(C)C21 (stereo not drawn)
active: Potency [11] 9.43 µM | Potency [2] 9.43 µM | Potency [3] 21.1 µM
inactive: Potency [1] | Potency [4] | Potency [12] | Potency [7] | Potency [8] | outcome [9] | Potency [15] | Potency [10]

O=c1cc(-c2ccc(O)c(O)c2)oc2cc(O[C@@H]3O[C@H](CO)[C@@H](O)[C@H](O)[C@H]3O)cc(O)c12
active: Potency [16] 1.18 µM | Potency [10] 38.4 µM
inactive: Potency [1] | Potency [3] | Potency [4] | Potency [8] | Potency [14] | outcome [9] | outcome [19] | Potency [15] | outcome [20]

CC(=O)Oc1cc2c(c(OC(C)=O)c1C1CCc3cc(Cl)c(Cl)n31)C(=O)n1c-2cc(Cl)c1Cl (stereo not drawn)
inactive: Potency [7] | Potency [13] | outcome [9]
active: Potency [11] 10.6 µM | Potency [16] 3.34 µM | Potency [17] 6.68 µM | Potency [2] 4.73 µM | Potency [3] 13.3 µM | Potency [4] 9.41 µM | Potency [6] 16.6 µM | Potency [18] 14.8 µM | Potency [12] 10.5 µM | Potency [14] 3.34 µM
